Hits are enriched below; roughly 3.9% of the tested compounds scored in any of these assays.
GALK inh: qHTS Assay for Inhibitors of Human Galactokinase (GALK); AID 1868, 2009; 0.007% of 270,000 active; Potency, µM (doses to about 57.5 µM), for the others: at the highest dose activity change, negative = inhibition, most hits filed as inhibitors; Purified GALK, Kinase-Glo residual ATP luminescence; P51570; further: potency means the concentration at half of the fitted maximal effect; on the % scale 0 is the no-effect control and ±100 the full control effect
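Kinase-Glo Plus luminescence measured ATP left after a 1 h room-temperature reaction. The reaction used 5 nM GALK, 100 uM galactose and 35 uM ATP at pH 8.0 (20 mM HEPES, 5 mM MgCl2, 60 mM NaCl, 1 mM DTT, 0.01% BSA).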
Eya2 phos inh: qHTS Assay for Inhibitors of the Phosphatase Activity of Eya2 | Protein phosphatase EYA2 (Homo sapiens), O00167 | recombinant Eya2, OMFP fluorescence dephosphorylation (OMFP is methylfluorescein phosphate) | Potency, µM (doses to about 76.9 µM), for the others: top-dose activity, negative = inhibition, hits mostly inhibitors | 0.006% of 330,000 active | AID 488837, 2010; further: potency means the concentration at half of the fitted maximal effect; on the % scale 0 is the no-effect control and ±100 the full control effect
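Eya2 protein (added as 0.2 uM solution) was preincubated with compound for 10 min at ambient temperature in 50 mM HEPES pH 7.5, 50 mM NaCl, 5 uM MgCl2, 0.05% BSA, 1 mM DTT. OMFP (added at 50 uM) then reacted 10 min; fluorescence read at 485/525 nm.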
D1 PAM: Potentiators of Human D1 Dopamine Receptor: qHTS. D(1A) dopamine receptor (Homo sapiens), P21728. 0.036% of 360,000 active. potentiation, % at 10 µM. AID 504651, 2011. HEK293 TREx D1 cells, calcium flux, dopamine EC20 potentiation; in the data active means potentiation above about 30%; further: 0% is about no effect
D1 antagonist: Antagonist of Human D 1 Dopamine Receptor: qHTS. HEK293 TREx D1 cells, calcium flux, dopamine EC80; hits give low values. activity change, negative = inhibition, % at 10 µM. 3.2% of 360,000 active; in the data active means activity change below about -30%; further: on the % scale 0 is the no-effect control and ±100 the full control effect
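Compound effects on dopamine-evoked calcium signalling were measured in tetracycline-induced HEK293 Trex D1 cells. Dopamine at EC80 followed a 180 s compound pre-read, and fluorescence was tracked kinetically for 180 s more.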
USP2a inh: qHTS Assay for Inhibitors of Ubiquitin-specific Protease USP2a Using CHOP2 as the Reporter; Ubiquitin carboxyl-terminal hydrolase 2 (Homo sapiens), O75604; USP2 core, Ub-CHOP2 coupled fluorogenic reporter, 485/531; Potency, µM (doses to about 38.3 µM), without a hit: top-dose activity change, negative = inhibition, usual class: inhibitors; 0.01% of 330,000 active; AID 463254, 2010;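 further: potency means the concentration at half of the fitted maximal effect; plate controls were DMSO wells for no effect and full inhibition by NEM control for full effect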
Target sequence (O75604 whole entry, looked up): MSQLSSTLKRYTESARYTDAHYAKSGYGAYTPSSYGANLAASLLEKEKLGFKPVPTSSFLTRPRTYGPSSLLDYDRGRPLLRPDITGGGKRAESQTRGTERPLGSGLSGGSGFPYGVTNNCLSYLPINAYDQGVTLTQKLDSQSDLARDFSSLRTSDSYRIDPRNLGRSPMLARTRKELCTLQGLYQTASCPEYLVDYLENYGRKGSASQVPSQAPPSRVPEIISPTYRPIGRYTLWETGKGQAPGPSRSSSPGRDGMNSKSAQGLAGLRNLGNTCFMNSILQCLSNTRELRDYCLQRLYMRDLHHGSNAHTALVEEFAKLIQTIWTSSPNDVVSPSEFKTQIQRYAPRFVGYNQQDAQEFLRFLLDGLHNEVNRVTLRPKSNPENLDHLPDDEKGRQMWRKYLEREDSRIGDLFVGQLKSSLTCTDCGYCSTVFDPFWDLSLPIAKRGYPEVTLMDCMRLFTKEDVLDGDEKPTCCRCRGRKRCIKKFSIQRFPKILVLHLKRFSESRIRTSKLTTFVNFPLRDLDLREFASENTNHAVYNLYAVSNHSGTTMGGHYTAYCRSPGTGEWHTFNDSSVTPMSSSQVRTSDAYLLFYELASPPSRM
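USP2 core (10nM final) preincubated 30min RT with compound in 20mM Tris-HCl pH 8.0, 2mM CaCl2, 2mM beta-mercaptoethanol, 0.05% CHAPS; 25nM Ub-CHOP2 plus 25nM reporter substrate added, fluorescence (Ex485/Em531) read after 60min.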
D1 ag: Allosteric Agonists of the Human D1 Dopamine Receptor: qHTS. AID 504660, 2011. HEK293 T-REx D1 cells, calcium flux, agonist mode. D(1A) dopamine receptor (Homo sapiens), P21728. activation, % at 2 µM. 1% of 360,000 active; in the data active means activation above about 30%; further: 0% is about no effect
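Agonism was scored from calcium flux recorded over 180 s (1 read/s) after pintool compound addition, following a 10-cycle baseline. Cells were inducible force-coupled HEK293 TREx D1, plated overnight at 30 C and loaded with no-wash calcium dye.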
* marks the source's active call; other numbers are inactive results; ? = inconclusive; nt = no result shown. Unless noted, the call rests on the fitted dose curve; in most records, active means well fitted inhibition curve with a large enough effect; inconclusive means small, poorly fitted or top-dose-only effect, or effect the other way; inactive means flat fitted curve, though single readings scatter.

SMILES	GALK inh	Eya2 phos inh	D1 PAM	D1 antagonist	USP2a inh	D1 ag
COc1ccc(NS(=O)(=O)c2ccc(-c3cnc(C4CC4)o3)cc2)cc1OC	4.4%	-3.4%	-7.3	-30.8*	-0.7%	16.7
Cc1ccc(CNC(=O)CSc2ncc3c(n2)-c2ccc(Cl)cc2N(Cc2ccccc2)S3(=O)=O)cc1	nt	nt	5.3	-25.6	nt	0.5
COc1cc(OC)c2c(-c3ccccc3)cc(=O)oc2c1C(CCN1CCN(c2ccccc2)CC1)c1ccc(N(C)C)cc1 (configuration not stated)	-1.0%	-2.1%	-7.7	-32.4*	7.4%	3.8
CC(C)Cc1ccc(C(C)C(=O)Nc2nccs2)cc1 (configuration not stated)	-1.0%	-23.8%	2.1	3.7	-0.3%	29.8
O=C(c1nc[nH]c1C(=O)N1CCc2ccccc2C1)N1CCc2ccccc2C1	nt	-33.1%	-1.7	-66.3*	-1.5%	0.5
CCCS(=O)(=O)N1CCN=C1SCc1cccc(C)c1	0.8%	-7.5%	-1.1	-30.1*	-1.1%	5.2
CCC(=O)N1CCC2(CC1)Oc1ccc(F)cc1C(=O)C21CC(c2cccnc2)=NO1 (configuration not stated)	-2.6%	0.7%	-4.3	9.4	8.5%	5.7
CCC(CC)NC(=O)Nc1ccc(F)c(Cl)c1	3.4%	-9.0%	-5.5	-45.9*	1.6%	29.5
CC(C)CC(=O)Nc1nnc(S(=O)(=O)N(CC(C)C)c2ccccc2)s1	nt	nt	2.5	1.5	nt	-0.1
CC(=O)C1=C(C)Nc2ncnn2C1c1cccc(OCc2ccccc2)c1 (configuration not stated)	-3.1%	-4.5%	-9.8	-31.3*	1.9%	-2.5
COc1ccc(Cl)cc1NC(=O)CN(C)C(=O)c1cccc(S(=O)(=O)N2CCN(C)CC2)c1	nt	-36.0%	nt	nt	1.1%	nt
CC(C)(C)c1ccc(OC(=O)c2cccnc2)cc1	-2.8%	-11.4%	-5.8	4.3	-0.5%	42.3*
O=S(=O)(c1ccccc1)N(CC(O)COc1ccccc1)c1ccccc1 (configuration not stated)	4.0%	-3.5%	-9.4	-30.8*	1.5%	3.0
O=c1[nH]nc(SCc2ccccc2)n1C1CC2C=CC1C2 (configuration not stated)	1.5%	-14.0%	-3.1	-32.3*	0.1%	11.8
O=C(O)c1ccc(Nc2ncnc3ccccc23)cc1	nt	-15.1%	-0.2	9.3	-1.0%	4.4
CCOC(=O)c1c(C)[nH]c(C)c1C(=O)COC(=O)c1ccc(S(=O)(=O)N(CC)CC)cc1	-1.4%	-14.3%	-1.5	-15.6	-1.0%	9.5
CN(C)CCNC(=O)CN1N=C(c2ccccc2)CCC1=O	nt	nt	-2.5	2.2	nt	-1.2
CCOC(=O)c1sc(NC(=O)Nc2ccc(Cl)cc2)nc1C	nt	5.1%	-10.8	-44.0*	0.2%	20.0
CCOC(=O)C1CCCN(Cc2cc(=O)oc3cc(C)ccc23)C1 (configuration not stated)	4.8%	-1.8%	-2.5	-41.1*	-0.9%	0.0
COC(=O)c1[nH]c2ccccc2c1NS(=O)(=O)c1ccc(F)c(C)c1	0.2%	2.8%	-7.3	-47.9*	1.4%	0.8
Cc1ccc(SCC(=O)Nc2ccc(N3CCN(C)CC3)c(F)c2)cc1	1.9%	15.8%	-11.9	-58.9*	1.7%	4.4
Cc1nn(-c2ccc(N3CCCC3)nn2)c(C)c1CCC(=O)NCc1ccc(OC(C)C)cc1	nt	nt	1.2	-3.8	nt	0.0
CC(C(=O)NC1CCCC1)N(C(=O)CS(=O)CC(=O)Nc1ccc(F)cc1)c1ccc2c(c1)OCCO2 (configuration not stated)	1.3%	-11.3%	-0.4	-52.4*	-0.6%	-1.2
COCCNC(=O)Cn1nc(C)c2c(C)n(-c3ccc(C)cc3)nc2c1=O	nt	nt	5.0	-2.2	nt	2.8
O=C(Nc1ccc(Cl)c(Cl)c1)N1CCC(c2ccccc2)C1 (configuration not stated)	nt	nt	-5.8	-42.7*	nt	12.5
Cc1ccccc1OCC(=O)Nc1ccc2nc(SCc3ccccc3)sc2c1	nt	nt	-0.8	-9.9	nt	5.2

High-throughput results: PubChem, National Center for Advancing Translational Sciences (NCATS)
